Each structure is given as a SMILES string. Results filed as inconclusive are left out. Unmarked numbers belong to inactive results. Active and inactive are the calls of the source. Calls come from the whole dose curve; as a rule, active = well fitted curve in the direction sought with a large enough effect; inconclusive = small, poorly fitted or top-dose-only effect, or another doubt; inactive = no such curve, though single readings can be large; an effect the other way counts as inactive or inconclusive.

Chain of Voltage-gated inwardly rectifying potassium channel KCNH2 (Homo sapiens) (Q12809 whole entry, looked up): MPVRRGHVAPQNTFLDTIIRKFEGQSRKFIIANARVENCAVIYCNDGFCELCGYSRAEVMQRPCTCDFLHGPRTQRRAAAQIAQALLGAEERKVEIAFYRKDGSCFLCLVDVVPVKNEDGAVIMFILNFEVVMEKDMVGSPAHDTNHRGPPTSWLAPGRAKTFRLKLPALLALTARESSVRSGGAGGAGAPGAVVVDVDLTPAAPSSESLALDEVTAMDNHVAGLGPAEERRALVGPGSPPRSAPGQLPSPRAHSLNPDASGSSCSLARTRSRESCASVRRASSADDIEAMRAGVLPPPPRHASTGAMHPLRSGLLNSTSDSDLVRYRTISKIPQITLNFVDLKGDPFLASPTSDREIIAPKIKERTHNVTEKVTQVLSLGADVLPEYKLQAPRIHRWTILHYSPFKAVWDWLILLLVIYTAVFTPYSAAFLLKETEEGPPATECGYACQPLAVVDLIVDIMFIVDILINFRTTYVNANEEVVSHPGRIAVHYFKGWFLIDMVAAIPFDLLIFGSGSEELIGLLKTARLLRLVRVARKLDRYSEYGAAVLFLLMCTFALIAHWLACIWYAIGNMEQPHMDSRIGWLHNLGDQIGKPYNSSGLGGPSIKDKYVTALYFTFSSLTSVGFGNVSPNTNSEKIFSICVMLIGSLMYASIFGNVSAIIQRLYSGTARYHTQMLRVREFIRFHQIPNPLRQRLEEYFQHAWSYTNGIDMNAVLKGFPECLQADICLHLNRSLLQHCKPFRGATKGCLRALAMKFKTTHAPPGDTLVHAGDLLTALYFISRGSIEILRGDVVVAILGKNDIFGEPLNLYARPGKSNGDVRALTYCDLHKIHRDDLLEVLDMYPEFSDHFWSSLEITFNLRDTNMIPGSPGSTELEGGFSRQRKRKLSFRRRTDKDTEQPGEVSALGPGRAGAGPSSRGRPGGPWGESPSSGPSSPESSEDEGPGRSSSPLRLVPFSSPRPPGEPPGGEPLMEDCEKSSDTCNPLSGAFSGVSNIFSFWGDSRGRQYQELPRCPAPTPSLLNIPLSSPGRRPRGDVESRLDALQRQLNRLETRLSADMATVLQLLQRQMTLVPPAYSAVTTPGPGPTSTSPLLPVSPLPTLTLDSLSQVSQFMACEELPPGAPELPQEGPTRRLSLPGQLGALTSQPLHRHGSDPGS
Chain of Luciferin 4-monooxygenase (Photinus pyralis) (P08659 whole entry, looked up): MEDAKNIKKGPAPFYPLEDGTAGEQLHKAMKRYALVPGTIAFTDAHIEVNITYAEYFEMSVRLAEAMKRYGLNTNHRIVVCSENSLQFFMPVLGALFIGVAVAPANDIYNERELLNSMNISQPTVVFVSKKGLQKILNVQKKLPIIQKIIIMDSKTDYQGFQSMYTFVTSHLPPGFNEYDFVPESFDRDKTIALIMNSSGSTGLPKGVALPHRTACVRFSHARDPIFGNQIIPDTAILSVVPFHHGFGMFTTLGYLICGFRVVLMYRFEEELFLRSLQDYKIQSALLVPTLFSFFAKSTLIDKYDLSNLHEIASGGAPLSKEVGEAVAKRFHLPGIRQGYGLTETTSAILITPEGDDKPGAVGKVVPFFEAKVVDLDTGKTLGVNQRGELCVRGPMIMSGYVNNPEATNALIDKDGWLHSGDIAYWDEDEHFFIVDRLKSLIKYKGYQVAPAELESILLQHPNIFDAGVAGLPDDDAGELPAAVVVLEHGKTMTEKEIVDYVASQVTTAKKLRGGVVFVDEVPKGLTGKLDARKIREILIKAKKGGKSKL

The target of the first assay is Voltage-gated inwardly rectifying potassium channel KCNH2 (Homo sapiens) (UniProt Q12809). The assay can be described thus: qHTS Assay for Small Molecule Inhibitors of the Human hERG Channel Activity (AID 588834).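 Note: top concentration of the series differs between compounds; % is set by controls: 0 for no effect and ±100 for the full control effect; lower thallium flux fluorescence means stronger hERG block; nearly all actives have a fitted effect of over 50% in size.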 The conditions noted are these: U2OS BacMam hERG, FluxOR thallium flux fluorescence; series mostly up to 46.1 µM; activity change, negative = inhibition: at the top concentration. In a few lines:
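U2OS cells transduced with hERG via BacMam (MOI ~100), plated 2000/well, loaded with FluxOR thallium dye, compound ~10 min, then stimulation buffer; fluorescence decrease read kinetically; AC50 from Hill fits.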
Regarding `Cc1ncc(C[n+]2csc(CCOP(=O)(O)O)c2C)c(N)n1`, the “activity change, negative = inhibition” value is -4.78%.
The same measure, in the same setting: under `CCCOC(=O)c1ccccc1O` stands -1.87%; under `CCCCCCCCCCCCCCCCCC(=O)OCC(C)O` (stereo not given), 14.4%; under `CC(C)(C)CC(C)(C)c1ccc(OCCO)cc1`, -12.5%.
Regarding `COc1cc(C)c(/C=C/C(C)=C/C=C/C(C)=C/C(=O)O)c(C)c1C`, the “activity change, negative = inhibition” value is -41.8%.
The same measure, in the same setting: under `CC(C)[C@@H]1CC[C@@H](C)C[C@H]1O` stands 12.8%.
The same measure, in the same setting: then `C(=C\c1ccncc1)/c1ccccc1`, with -0.356%; and `O=[n+]1ccn([O-])c2ccccc21`, with 11.5%.

The next assay concerns the target Luciferin 4-monooxygenase (Photinus pyralis) (UniProt P08659). In words: Biochemical firefly luciferase enzyme assay for NPC (AID 624030).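 For activity change, negative = inhibition: purified P. pyralis luciferase at 10 nM with luciferin and ATP substrate; 0% = DMSO and -100% = full luciferase inhibition by PTC124 control.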 Note: nearly all actives have a fitted effect of over 70% in size. Note: potency is the fitted concentration of half-maximal effect. To be noted: purified P. pyralis luciferase, luminescence, 5 min; series mostly up to 58.6 µM; activity change, negative = inhibition: at the top concentration. The essentials:
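Purified P. pyralis luciferase at 10 nM in 50 mM Tris Acetate (final), luminescence read within 5 minutes of enzyme addition to compounds. Activity normalised to PTC124 versus DMSO; concentration-response curves classed by r2, magnitude and activity.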
As for `C=CCN1CCCC1CNC(=O)c1cc(S(N)(=O)=O)cc(OC)c1OC` (stereo not given), the “activity change, negative = inhibition” value is 0.84%.
Take `O=C(O[C@H]1CN2CCC1CC2)N1CCc2ccccc2[C@@H]1c1ccccc1`: the “activity change, negative = inhibition” value was 4.62%.
The same measure, in the same setting: under `CCSc1ccc2c(c1)N(CCCN1CCN(C)CC1)c1ccccc1S2` stands 4.47% [at 24.9 µM].
As for `NC(=S)N=Nc1ccc(NN=C(N)N)cc1`, the Potency was 11.4 µM (active).
Turning to `CC1CCCCN1CCCOC(=O)c1ccccc1` (stereo not given), the “activity change, negative = inhibition” value was -1.38%.
Same read-out and setting: under `NCCN` stands 1.54%; under `CN(C)CCCSc1ccccc1NC(=O)/C=C/c1ccccc1`, -6.5%.
The same measure, in the same setting: under `C[C@]12CC[C@@H]3c4ccc(OC(=O)c5ccccc5)cc4CC[C@H]3[C@@H]1CC[C@@H]2O` stands -8.73%; under `CC(C)=CCC/C(C)=C/C=C/C(C)=C/C=C/C(C)=C/C=C/C=C(C)/C=C/C=C(C)/C=C/C=C(\C)CCC=C(C)C`, 5.59%.
In the case of `CN(C)CCC=C1c2ccccc2C(C)(C)c2ccccc21`, the “activity change, negative = inhibition” value is 12.6%.
For the compound `NCC(O)CC(=O)O` (stereo not given), the “activity change, negative = inhibition” value is 2.05%.
Consider `COc1ccc(C(=O)c2ccc(C)cc2)c(O)c1`, for which the Potency was 14.4 µM (active).
On to `O=P(O)(O)OP(=O)(O)O`, for which the “activity change, negative = inhibition” value was -3.75%.
Same read-out and setting: then `Cc1ccccn1`, with -3.55%.
As to `COc1ccc(/C=C/C(=O)OCCC(C)C)cc1`, the Potency was 11.4 µM (active).
Take `O=C(OC1C[C@@H]2CC3C[C@H](C1)N2CC3=O)c1c[nH]c2ccccc12` (stereo not given in full): the “activity change, negative = inhibition” value was -10.1%.
As to `Cc1ncc(C[n+]2csc(CCOP(=O)(O)OP(=O)(O)O)c2C)c(N)n1`, the “activity change, negative = inhibition” value is 36.4%.
Still for that read-out and setting: then `CCCCCCCCCCCCCCCCOCCOCCOCCOCCOCCOCCOCCOCCOCCOCCOCCOCCOCCOCCOCCOCCOCCOCCOCCOCCO`, with 7.46%.
As to `CCOC(=O)c1cc(-c2ccccc2)nc2ccc(C)cc12`, the “activity change, negative = inhibition” value is -12.5%.
Same read-out and setting: then `C[C@]12CCC(=O)C[C@@H]1CC[C@@H]1[C@@H]2CC[C@]2(C)C=CC[C@@H]12`, with 2.6%; and `CC(C)(CO)[C@@H](O)C(=O)NCCC(=O)NCCSSCCNC(=O)CCNC(=O)[C@H](O)C(C)(C)CO`, with 1.03%; and `C=C(C)C1CC=C(C)CC1` (stereo not given), with 0.833%.
On the same count and under the same terms, under `O=[N+]([O-])c1c(Cl)cccc1-c1c[nH]cc1Cl` stands -14%.

Tested on in another assay: not listed separately
The assay can be described thus: S16 Schwann cell viability assay (CellTiter-Glo assay) (AID 624031).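 For activity change, negative = cytotoxicity: native untransfected S16 rat Schwann cells; cellular ATP luminescence as a viability measure; plate controls were DMSO-treated cells for no effect and cell-free wells for full effect.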 Note: nearly all actives have a fitted effect of over 70% in size. Note: potency is the fitted concentration of half-maximal effect. To be noted: S16 rat Schwann cells viability, 24 h; series mostly up to 57.5 µM; activity change, negative = cytotoxicity: at the top concentration. The essentials:
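Concentration-effect curves come from CellTiter-Glo luminescence of S16 rat Schwann cells after 24 h compound exposure. Each reading was normalized to DMSO wells (0%) and wells without cells, and curves were ranked by r2 and response magnitude.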
As for `Cc1ncc(C[n+]2csc(CCOP(=O)(O)O)c2C)c(N)n1`, the “activity change, negative = cytotoxicity” value is -9.94%.
Consider `Cc1cc2nc3c(=O)[nH]c(=O)nc-3n(C[C@H](O)[C@H](O)[C@H](O)COP(=O)(O)OP(=O)(O)OC[C@H]3O[C@@H](n4cnc5c(N)ncnc54)[C@H](O)[C@@H]3O)c2cc1C`, for which the “activity change, negative = cytotoxicity” value was -14.8%.
As for `C=CCN1CCCC1CNC(=O)c1cc(S(N)(=O)=O)cc(OC)c1OC` (stereo not given), the “activity change, negative = cytotoxicity” value is -20.9%.
Consider `O=C(O[C@H]1CN2CCC1CC2)N1CCc2ccccc2[C@@H]1c1ccccc1`, for which the “activity change, negative = cytotoxicity” value was -7.9%.
For `CCCOC(=O)c1ccccc1O`, the “activity change, negative = cytotoxicity” value was -5.9%.
For `CCSc1ccc2c(c1)N(CCCN1CCN(C)CC1)c1ccccc1S2`, the “activity change, negative = cytotoxicity” value is -1.19% [at 25.7 µM].
With `NC(=S)N=Nc1ccc(NN=C(N)N)cc1`, the Potency was 10.2 µM (active).
Turning to `CC1CCCCN1CCCOC(=O)c1ccccc1` (stereo not given), the “activity change, negative = cytotoxicity” value was -5.26%.
As to `NCCN`, the “activity change, negative = cytotoxicity” value is -1.01%.
Still for that read-out and setting: then `CN(C)CCCSc1ccccc1NC(=O)/C=C/c1ccccc1`, with -16.7%.
On the same count and under the same terms, then `C[C@]12CC[C@@H]3c4ccc(OC(=O)c5ccccc5)cc4CC[C@H]3[C@@H]1CC[C@@H]2O`, with -22.2%; and `CC(C)(C)CC(C)(C)c1ccc(OCCO)cc1`, with -14.4%; and `CC(C)=CCC/C(C)=C/C=C/C(C)=C/C=C/C(C)=C/C=C/C=C(C)/C=C/C=C(C)/C=C/C=C(\C)CCC=C(C)C`, with 5.85%.
On to `CCN(CC)CCC(=O)N1c2ccccc2Sc2ccc(C(F)(F)F)cc21`, for which the “activity change, negative = cytotoxicity” value was -7.77%.
As to `COc1cc(C)c(/C=C/C(C)=C/C=C/C(C)=C/C(=O)O)c(C)c1C`, the “activity change, negative = cytotoxicity” value is -1.16%.
For the compound `NCC(O)CC(=O)O` (stereo not given), the “activity change, negative = cytotoxicity” value was -26.1%.
Still for that read-out and setting: then `COc1ccc(C(=O)c2ccc(C)cc2)c(O)c1`, with 1.65%; and `O=P(O)(O)OP(=O)(O)O`, with 6.03%; and `Cc1ccccn1`, with 1.26%.
Same read-out and setting: then `COc1ccc(/C=C/C(=O)OCCC(C)C)cc1`, with -1.01%.
Still for that read-out and setting: under `O=C(OC1C[C@@H]2CC3C[C@H](C1)N2CC3=O)c1c[nH]c2ccccc12` (stereo not given in full) stands -21.2%.
Consider `Cc1ncc(C[n+]2csc(CCOP(=O)(O)OP(=O)(O)O)c2C)c(N)n1`, for which the “activity change, negative = cytotoxicity” value was 9.82%.
With `O=[n+]1ccn([O-])c2ccccc21`, the “activity change, negative = cytotoxicity” value is 3.07%.
Take `CCCCCCCCCCCCCCCCOCCOCCOCCOCCOCCOCCOCCOCCOCCOCCOCCOCCOCCOCCOCCOCCOCCOCCOCCOCCO`: the Potency was 28.7 µM (active).
`CCOC(=O)c1cc(-c2ccccc2)nc2ccc(C)cc12`: the “activity change, negative = cytotoxicity” value is 2.99%.
The same measure, in the same setting: then `C[C@]12CCC(=O)C[C@@H]1CC[C@@H]1[C@@H]2CC[C@]2(C)C=CC[C@@H]12`, with -11.9%; and `CC(C)(CO)[C@@H](O)C(=O)NCCC(=O)NCCSSCCNC(=O)CCNC(=O)[C@H](O)C(C)(C)CO`, with 11.2%; and `C=C(C)C1CC=C(C)CC1` (stereo not given), with 11.2%.
Same read-out and setting: under `O=[N+]([O-])c1c(Cl)cccc1-c1c[nH]cc1Cl` stands -15.6%.

The values are drawn from PubChem BioAssay (NCATS).
